B2AR arrestin = recruits beta-arrestin to the human beta2-adrenergic receptor. Potency, µM (titrated, usually from 46.1 µM), actives largely listed as activators. beta-arrestin recruitment to beta2AR, cell-based reporter. 0.02% of 330,000 active. P07550. AID 492947; further: nearly all actives have a fitted effect of over 65% in size
Target sequence (P07550 whole entry, looked up): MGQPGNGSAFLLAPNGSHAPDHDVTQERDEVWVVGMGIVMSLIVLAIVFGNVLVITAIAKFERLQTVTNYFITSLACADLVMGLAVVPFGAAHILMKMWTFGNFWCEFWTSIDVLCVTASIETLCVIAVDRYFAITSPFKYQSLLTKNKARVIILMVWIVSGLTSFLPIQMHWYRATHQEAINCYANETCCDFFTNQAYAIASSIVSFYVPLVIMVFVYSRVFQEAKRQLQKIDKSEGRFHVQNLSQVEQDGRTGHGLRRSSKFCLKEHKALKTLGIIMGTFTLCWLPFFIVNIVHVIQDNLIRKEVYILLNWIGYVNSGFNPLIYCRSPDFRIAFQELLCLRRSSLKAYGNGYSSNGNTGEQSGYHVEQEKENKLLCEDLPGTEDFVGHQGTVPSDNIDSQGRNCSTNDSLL
EPAC1 ag = activates human EPAC1 exchange factor; EPAC1 agonist qHTS, biochemical assay; response scale: 100% = response to 6.5 mM cAMP; 0.073% of 360,000 active; O95398; Potency, µM (top dose mostly 154 µM), most hits filed as activators; AID 720707; further: nearly all actives have a fitted effect of over 60% in size
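Multi-concentration qHTS readout: loss of Rap1B-bound BODIPY-GDP fluorescence driven by 100 nM EPAC1 with excess GDP (50 uM), monitored kinetically at room temperature; agonist response expressed relative to 6.5 mM cAMP.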
EPAC2 antagonist = blocks human EPAC2 exchange factor | Potency, µM (top dose mostly 114 µM), most hits filed as inhibitors | EPAC2 GEF exchange of Rap1B-BODIPY-GDP, fluorescence | Q8WZA2 | AID 720708 | 0.18% of 360,000 active; further: nearly all actives have a fitted effect of over 45% in size
EPAC1 antag = antagonists of human EPAC1. EPAC1 GEF assay, Rap1b-BODIPY-GDP exchange fluorescence. AID 720709. Potency, µM (highest dose often 115 µM), actives largely listed as inhibitors. 0.14% of 360,000 active. O95398; further: nearly all actives have a fitted effect of over 50% in size
EPAC2 agonist = EPAC2 (human) agonism. AID 720711. 0.079% of 360,000 active. Potency, µM (highest dose often 154 µM), actives largely listed as activators. EPAC2 activation, biochemical qHTS; response scale: 100% = 6.5 mM cAMP response; further: nearly all actives have a fitted effect of over 50% in size
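Readout is BODIPY fluorescence (480 nm excitation, 540 nm emission), which falls as labeled GDP is exchanged off Rap1B. EPAC2 at 100 nM acted on 250 nM RAP1B-BODIPY-GDP with 50 uM GDP present.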
Of the large screens only hits and unclear results are named; the others gave an inactive call. In the library only some 0.4% were active in any assay of this set; here they are far more common. The call rests on the fitted dose curve; in most records, active means well fitted curve in the direction sought with a large enough effect; inconclusive means small, poorly fitted or top-dose-only effect, or another doubt; inactive means no such curve, though single readings can be large; an effect the other way counts as inactive or inconclusive.

COc1cc(NC(=O)c2cnc(N)s2)cc(C(=O)Nc2cccc(C(F)(F)F)c2)c1	EPAC1 antag 40µM
Oc1ccc2ccccc2c1N=Nc1ccccc1F	none
CCCOc1ccc(C(=O)CCC(=O)Nc2ccc(N3CCN(C)CC3)cc2)cc1	none
S=c1[nH]nc(-c2cc(-c3ccccc3)n[nH]2)n1/N=C/c1ccc(Cl)c(Cl)c1	EPAC1 ag 63µM, EPAC2 antagonist inconclusive, EPAC1 antag 56µM
CC1(c2ccc(OC(F)F)cc2)NC(=O)N(CC(=O)NCCC2=CCCCC2)C1=O (stereo unspecified)	none
CN1/C(=C\C=C(C#N)C#N)C(C)(C)c2ccccc21	EPAC2 agonist 63µM
CCc1ccc(N=C2NC(=O)/C(=C/c3cc(Br)c(OCC(=O)O)c(OC)c3)S2)cc1	EPAC1 ag inconclusive, EPAC1 antag inconclusive
COc1ccc(-c2csc(C3=C(O)CN(Cc4ccc(Cl)cc4)C3=N)n2)cc1OC	none
COc1cc(/C=C/[N+](=O)[O-])ccc1OCc1cccc(C(=O)O)c1	EPAC2 antagonist 22.4µM, EPAC1 antag inconclusive
Nc1ccc2c(c1)C(=O)C(=O)c1ccccc1-2	EPAC2 antagonist 8.9µM, EPAC1 antag inconclusive
COc1ccc(C(=O)c2ccccc2Cl)cc1	none
O=S(=O)(O)c1cc(O)c(N=Nc2ccc(O)cc2O)c2ccccc12	EPAC2 antagonist 44.7µM, EPAC1 antag 79.4µM (no result: B2AR arrestin)
O=C1C=CC(c2ccccc2)(c2ccccc2)CC1	EPAC2 antagonist 45µM (no result: B2AR arrestin)
Nc1nc(SCC(=O)Nc2cccc(Oc3ccccc3)c2)n[nH]1	none
O=C1C(=Cc2cccc(O)c2O)SC(=S)N1CCCN1CCOCC1	none (no result: B2AR arrestin)
Cc1cc(C)c(S(=O)(=O)N2CCN(C(=O)CC(C)n3nc(C)nc3C)CC2)c(C)c1 (stereo unspecified)	none (no result: B2AR arrestin)
O=C1c2cccc3c(N4CCCCC4)ccc(c23)C(=O)N1c1ccc(O)cc1	EPAC2 agonist 89µM
COc1ccccc1OCCOc1ccc(/C=C2\C(=N)N3N=C(S(C)(=O)=O)SC3=NC2=O)cc1	EPAC1 antag inconclusive
Cc1ccc(Oc2ccc(S(=O)(=O)Nc3ccc(C(=O)O)cc3)cc2)cc1	none
CCN(CC)CC#CC(OC)(c1ccccc1)c1ccccc1	EPAC2 antagonist 40µM
Cc1ccc(CNC(=O)c2cccc3c2C(=O)c2ccc(N4CCOCC4)cc2S3(=O)=O)cc1	none
Cn1ccc2c(-c3ccc(C(N)=O)cc3)cc3c(c21)C1CCC3C1 (stereo unspecified)	none (no result: B2AR arrestin)
Cc1ccc(Sc2ccc(S(=O)(=O)Nc3ccc(C(=O)O)cc3)cc2)cc1C	EPAC2 antagonist inconclusive, EPAC1 antag 71µM
COC(=O)c1cc(Br)c(=O)n(CCc2ccc(O)cc2)c1	none
Oc1ccc(NCc2ccccc2OCc2ccccc2F)cc1	EPAC1 antag 79µM
O=C(COC(=O)CNS(=O)(=O)c1cccc(F)c1)NCCc1ccccc1	none
CN(C)c1ccc(-c2cc3ccccc3c(=O)o2)cc1	EPAC2 agonist 100µM
COc1cccc(C2=NN(C(=O)c3ccco3)C(c3ccco3)C2)c1 (stereo unspecified)	EPAC2 antagonist 14µM
CCSc1nnc(-c2sc3nnc(-c4ccccc4)c(-c4ccccc4)c3c2N)o1	EPAC2 agonist 100µM
CN1/C(=C\C(=O)Nc2ccc(Cl)cc2)C(C)(C)c2ccccc21	none
COc1ccc(NS(=O)(=O)c2ccc(N3CCOCC3)c(NC(=O)c3ccc(F)cc3)c2)cc1	none
COc1cc(/C=C2/NC(=O)NC2=O)cc(Br)c1OCc1ccc(C(=O)O)cc1	EPAC1 antag 79.4µM
COc1ccc(CNC(=O)c2cccc3c(-c4cnn(C)c4)coc23)cc1OC	none (no result: B2AR arrestin)
O=C(O)CSc1cc(NS(=O)(=O)c2ccc(Cl)cc2)c2ccccc2c1O	EPAC2 antagonist 79µM, EPAC1 antag inconclusive, EPAC2 agonist inconclusive
Oc1ccc(N=Cc2ccc(O)c(O)c2)cc1	B2AR arrestin inconclusive, EPAC2 antagonist inconclusive, EPAC1 antag 39.8µM
N=C1/C(=C\c2coc3ccccc3c2=O)C(=O)N=C2SC=CN12	EPAC1 ag 89µM, EPAC2 agonist 112µM
CC(NC(=O)/C(C#N)=C/c1ccc(N2CCOCC2)cc1)c1ccccc1 (stereo unspecified)	EPAC1 ag 89µM, EPAC2 agonist inconclusive
Cc1cccc(C)c1C(O)c1ncc(-c2ccccc2C(F)(F)F)[nH]1 (stereo unspecified)	none (no result: B2AR arrestin)
S=c1nc2ccccc2c2nc(-c3ccccc3)[nH]n12	B2AR arrestin 3.98µM
CC1(C)CC(=O)C2=C(C1)c1c(ccc3ccccc13)NC2c1cc([N+](=O)[O-])cc([N+](=O)[O-])c1O (stereo unspecified)	EPAC2 antagonist 79µM, EPAC1 antag 32µM
CCCCC(=O)N(C)c1c(C)nc2ccc(C(=O)N3CCCCC3)cn12	none (no result: B2AR arrestin)
COC(=O)C1=C(C)NC(C)=C([N+](=O)[O-])C1c1ccccc1C(F)(F)F (stereo unspecified)	EPAC2 antagonist 50µM
CCc1noc(C)c1C(=O)N1CCCSC1=Nc1ccccc1Cl	EPAC2 antagonist 50µM
CCC(=O)N1CCc2cc(OC)c(OC)cc2C1COc1ccccc1OC (stereo unspecified)	EPAC2 antagonist 45µM
S=c1[nH]nc(-c2cc(-c3ccccc3)n[nH]2)n1/N=C/c1ccc(Cl)cc1	none
CC(C)CCNc1c(-c2cccs2)nc2ccccn12	EPAC2 antagonist 45µM
C=C(C)Cn1c(C)cc(C)c(S(=O)(=O)c2ccc(C)cc2)c1=O	EPAC2 antagonist 35µM
O=C(CN1C(=O)NC2(CCCC2)C1=O)NCc1cccc(Cl)c1	none
N#C/C(=C\c1c(Cl)cccc1Cl)c1nc2ccccc2o1	B2AR arrestin 23µM
Cc1ccsc1/C=N/N=C/c1sccc1C	none
CC1CN(S(=O)(=O)c2ccc(C(=O)Nc3ccccc3F)cc2)CC(C)O1 (stereo unspecified)	none
N#C/C(=C\c1coc2ccc(O)cc2c1=O)C(=O)Nc1nc2ccccc2s1	EPAC1 ag 89µM, EPAC2 agonist 32µM
Cc1cccc(C(=O)OCC(=O)Nc2ccccc2C(=O)NC2CC2)c1	none
CCCCn1c(=O)[nH]c2nc3cc(N)ccc3nc2c1=O	EPAC1 ag 100µM, EPAC2 agonist 100µM
CSC1=NSC2=NC(=O)/C(=C/c3coc4ccccc4c3=O)C(=N)N12	EPAC1 ag 100µM, EPAC2 agonist 89µM
O=C(O)CC/C(=C\c1ccc(N2CCCC2)c([N+](=O)[O-])c1)c1nc2ccccc2s1	EPAC1 ag 89µM, EPAC1 antag 45µM
Cc1ccc(C(=O)NC2CC(C)(C)NC(C)(C)C2)cc1S(=O)(=O)N1CCOCC1	none (no result: B2AR arrestin)
